Data taken from PubChem BioAssay (NCATS).
Values without a mark were called inactive. No rule for the calls is given here.

The compounds below were run on HIV-1 nucleocapsid protein NCp7 (binding to TG oligonucleotide) (assay: HIV Nucleocapsid (AID 346;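 also: potency is for inhibitors that block NC binding and lower polarization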)). Details: HIV-1 NC / fluorescein-TGTGTGTG probe, fluorescence polarization.
Outline: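 NCp7 100 nM + fluorescein TG4xF 10 nM; Hepes pH 7.5/250mM NaCl/1uM ZnCl2/0.004% PEG 20000; 1 hr RT; FP, 45 s exposure; oligo-only wells as negative control.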
Potency is read from the fitted curve at half-maximal effect.

Row | SMILES | Potency [µM]
1 | CN(C)c1nc(-c2ccccc2C(F)(F)F)nc2ccccc12 | > 20
2 | COc1ccc(-n2c(=O)c(-c3cn(C)c4ccccc34)nc3cnc(N4CCOCC4)nc32)cc1 | > 20
3 | O=S(=O)(c1ccccc1)N1CCC2(CCN(c3ccccc3)CC2)CC1 | > 20
4 | Cc1noc(C)c1-c1nccc(NCc2cccs2)n1 | > 20
5 | Cn1cccc1C(=O)N1CCC2(CC1)CN(c1cccc(-c3ccccc3)c1)C2 | > 20
6 | COc1ccccc1CN1CCC2(CC1)CCN(C(=O)c1ccco1)CC2 | > 20
7 | COc1ccc(Oc2ncc3nc(-c4ccc(Cl)cc4)c(=O)n(C[C@H]4CCCO4)c3n2)cc1 | > 20
8 | O=S(=O)(c1ccccc1)N1CCC2(CCN(c3ccc(-c4ccccc4)cc3)CC2)CC1 | > 20
9 | Cc1cnc(CNc2nc(-c3c(C)noc3C)nc3ccccc23)cn1 | > 20
10 | Cn1c(=O)c(CCc2ccccc2)nc2cnc(OCc3ccccc3)nc21 | > 20
11 | O=C(Oc1ccccc1)N1CCC2(CC1)CCN(c1cccc(-c3ccccc3)c1)CC2 | > 20
12 | COc1ccc(NC(=O)N2CCC3(CC2)CCN(C(=O)c2ccco2)CC3)cc1 | > 20
13 | COc1ncc2nc(-c3cc(F)cc(F)c3)c(=O)n(CCc3ccccc3)c2n1 | > 20
14 | Clc1ccccc1-c1ccc2ncnc(NC3CCNCC3)c2c1 | > 20
